# PostGolgi ctrl – growth inhibition of yeast control strain, primary screen, counter-screen for post-Golgi transport modulator project. efflux-deficient yeast background strain, growth absorbance A615, 16 h. inhibition, % at 10 µM. actives 5% (n = 98,000). AID 738, 2007
# CYP2C9 activ – human CYP2C9 activators, primary screen, biochemical, luminescence; actives 1.4% (n = 96,000); recombinant CYP2C9, luciferin-H conversion; stronger effect = higher value; factor 1 = untreated enzyme, 0 = blocked; Cytochrome P450 2C9 (Homo sapiens), P11712; activation factor at 5 µM;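 active = activation factor of 2 or more for CYP2C9 at a 5 µM dose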;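 also: 0 = sulfaphenazole-blocked wells and 1 = vehicle-only wells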
# Target sequence (P11712 whole entry, looked up): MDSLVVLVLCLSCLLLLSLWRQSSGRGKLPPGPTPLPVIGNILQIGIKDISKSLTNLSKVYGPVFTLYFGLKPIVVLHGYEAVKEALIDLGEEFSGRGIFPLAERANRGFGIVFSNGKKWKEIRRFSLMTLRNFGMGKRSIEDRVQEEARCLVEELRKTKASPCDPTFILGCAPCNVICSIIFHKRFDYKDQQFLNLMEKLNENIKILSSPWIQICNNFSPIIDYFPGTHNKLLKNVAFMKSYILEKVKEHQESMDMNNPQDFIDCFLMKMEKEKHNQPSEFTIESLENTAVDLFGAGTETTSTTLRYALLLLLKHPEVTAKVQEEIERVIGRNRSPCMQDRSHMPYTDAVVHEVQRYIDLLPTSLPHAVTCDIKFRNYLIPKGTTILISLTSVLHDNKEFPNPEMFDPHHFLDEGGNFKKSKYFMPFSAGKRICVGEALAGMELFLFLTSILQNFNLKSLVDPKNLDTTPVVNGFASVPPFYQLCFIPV
# CYP2C9 inhib – blockers of cytochrome P450 2C9 activity – biochemical, luminescence, ADME assay, primary screen; P11712; CYP2C9 Supersomes, luciferin-H conversion; inhibition, % at 5 µM; actives 20% (n = 96,000); AID 777, 2007;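 active = blocking of liver enzyme CYP2C9 beyond about 50% at 5 µM, limit read from the data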
# CYP2C19 activ – human CYP2C19 activators, primary screen, biochemical, luminescence | Cytochrome P450 2C19 (Homo sapiens), P33261 | recombinant CYP2C19, luciferin-H EGE luminescence; stronger effect = higher value; 0 = fully inhibited enzyme, 1 = untreated enzyme | AID 1025, 2008 | activation factor at 5 µM | 96,000 tested, under 10 active;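 active = activation factor of at least 2 at 5 µM in the primary screen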;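 also: 0 = wells with 2.5 mM tranylcypromine and 1 = vehicle-only wells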
# PostGolgi yeast – phenotypic screen on post-Golgi transport, primary screen; post-Golgi transport phenotypic cell assay; AID 739, 2007; actives 0.9% (n = 98,000); inhibition, % at 10 µM;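 also: yeast cells grown in 1536-well plates; yeast grown about 18 h at 30C before absorbance read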
# CYP2C19 inhib – blockers of cytochrome P450 2C19 activity – biochemical, luminescence, ADME assay, primary screen; P33261; CYP2C19 Supersomes, luciferin-H EGE luminescence, 30 min; inhibition, % at 5 µM; actives 21% (n = 96,000);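 active = CYP2C19 inhibition above a set limit at 5 µM in the primary screen, cut at about 50% in these data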;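 also: plate controls were negative control wells for no effect and 2.5 mM tranylcypromine positive control for full effect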
# Active calls of the source: *; . = no result shown. Most compounds without a hit are left out; they make up all but 32% or so of the library. Rule as the data show it, unless noted: active = inhibition above about 30%; inactive = the rest.
SMILES,PostGolgi ctrl,CYP2C9 activ,CYP2C9 inhib,CYP2C19 activ,PostGolgi yeast,CYP2C19 inhib
Cc1nc(-c2ccc(C(=O)N3CCOCC3)cc2)cs1,8,1.1,-11,0.8,9,16
CCCOc1ccccc1NC(=O)c1ccc(N)cc1,7,2.7*,-168,0.6,-4,39
O=C(Nc1nccs1)c1cn(-c2ccccc2)nc1-c1ccccc1,23,0.4,62*,0.8,14,21
O=C(Nc1ccccc1)N1CCC(c2nc(-c3ccc(S(=O)(=O)N4CCOCC4)cc3)no2)CC1,13,0.5,46,0.9,-5,10
O=C(CCn1cnc2ccccc2c1=O)Nc1nc2c(s1)CCCC2,4,0.6,45,0.8,0,15
Cn1c(=O)c2c(nc(OCc3cccnc3)n2Cc2c(F)cccc2Cl)n(C)c1=O,30*,0.5,52*,0.8,-4,17
CC1Cc2ccccc2N1C(=O)COC(=O)c1cccnc1Cl (stereo not given),1,1,4,0.5,-1,53*
O=C(CSc1n[nH]c(-c2ccccc2O)n1)N1CCCc2ccccc21,16,0.1,86*,0.2,3,82*
CCNc1ccccc(C(=O)/C=C/c2ccc3c(c2)OCO3)c1=O,0,0.6,37,0.1,4,85*
CCOc1cc(NC(=O)c2ccccc2[N+](=O)[O-])c(OCC)cc1NC(=O)CC(C)C,-7,1,-5,1,1,-5
O=C(NC12CC3CC(CC(C3)C1)C2)c1ccc(S(=O)(=O)N2CCOCC2)cc1,24,1,0,1.1,-8,-6
CCOC(=O)COc1cc(Br)c(C2NC(=O)NC(C)=C2C(C)=O)cc1OCC (stereo not given),3,0.6,35,0.8,5,16
Cc1cc(C)c(S(=O)(=O)N2CCN(c3ccc([N+](=O)[O-])c(NCc4ccco4)c3)CC2)c(C)c1,11,0.5,53*,0.6,3,37
Oc1cc2ccccc2cc1-c1n[nH]c(=S)o1,8,0.3,68*,1,11,-4
O=C(NCc1ccco1)C1CCN(c2nnc(-n3cccc3)s2)CC1,5,0.6,40,0.6,-1,42
COc1cc(C2SCC(=O)N2CCCN(C)C)cc(OC)c1OC (stereo not given),-1,0.9,5,1.2,5,-17
CCOc1ccc(NC(=O)CCC(=O)OC)cc1,4,1.7,-70,0.7,24,31
Cc1nc2sc(C(c3ccc(C(C)C)cc3)N3CCN(CCO)CC3)c(O)n2n1 (stereo not given),6,1.1,-6,1,-2,2
O=C(Nc1nccs1)c1ccc(Cl)c(S(=O)(=O)N2CCOCC2)c1,1,0.7,25,0.8,0,18
COc1ccccc1N(CC(=O)N1CCCCCC1)S(C)(=O)=O,-3,1,-4,1.1,-4,-10
N#Cc1nc(COc2cccc(Cl)c2)oc1N1CCCC1,28,0.8,18,0,17,98*
CCCCN(CCCC)S(=O)(=O)c1ccc(C(=O)Nc2nnc(COC)o2)cc1,-3,0.8,19,1,1,3
CCC(c1nnnn1CCOC)N(Cc1ccc(C)cc1)Cc1cc2cc(OC)ccc2[nH]c1=O (stereo not given),8,0.9,12,0.8,4,19
CN1CCN(C(=O)CSc2nc(-c3cccs3)cc(-c3cccs3)c2C#N)CC1,10,0.2,78*,0.1,4,86*
O=c1[nH]c2c(cc1CNCCN1CCOCC1)c(-c1cccc(F)c1)nn2-c1ccccc1,.,0.8,20,1,.,4
SMILES,PostGolgi ctrl,CYP2C9 activ,CYP2C9 inhib,CYP2C19 activ,PostGolgi yeast,CYP2C19 inhib
CCOC(=O)C1=C(C)NC(=O)NC1c1ccc(OC)c(Cl)c1 (stereo not given),2,0.7,32,0.9,23,13
COc1cc(C(=O)Nc2ccncc2)cc(OC)c1OC,4,0.1,86*,0,18,98*
CCCc1cc(C(=O)Nc2nnc(C)s2)cs1,2,0.5,45,0.7,-6,31
COc1ccc(NC(=O)c2cccs2)cc1O,1,1.1,-6,1,-4,0
NS(=O)(=O)c1cccnc1Nc1cccc(C(F)(F)F)c1,5,0.2,78*,0.7,1,34
O=C(Cn1ncc2c1-c1ccccc1OC2)Nc1nc2ccccc2s1,47*,0.4,55*,0.5,-10,46
Cc1cccc(OCCSc2cc(C)nc(N)n2)c1,12,1.1,-8,0.4,18,55*
CSc1ncccc1C(=O)OCc1ccccc1F,36*,1.2,-22,1.1,-5,-8
CCN(C)c1ccc(/C=N\n2nnnc2N)cc1,2,1.3,-26,0.7,5,31
Cc1ccc(Cl)cc1N1CCN(S(=O)(=O)c2cnc[nH]2)CC1,-2,0,97*,0,-2,99*
O=C(NCc1cccnc1)c1cccn2c(=O)c3sccc3nc12,8,0.6,43,0.2,1,76*
O=C(O)C1CCCN1S(=O)(=O)c1ccc2ccccc2c1 (stereo not given),-2,.,.,.,1,.
CCn1c(=O)cc(O)c2c(=O)n(C)c(=O)n(C)c21,-1,0.6,43,1,0,2
COc1cc(SC)ccc1C(=O)Nc1ccon1,31*,1.2,-22,0.9,-5,5
OCCN(Cc1ccccc1)Cc1cccc(F)c1,2,0.8,16,0.3,-9,70*
O=C(CSc1nc(-c2ccc(F)cc2)cs1)N1CCOCC1,9,2.1*,-110,0.3,1,69*
CCOC(=O)CSc1nc2cccnc2n1-c1ccc(F)cc1,3,0.8,18,0.6,-4,36
Cc1[nH]c2ccccc2c1C(=O)CN1CCC(C(N)=O)(N2CCCCC2)CC1,-7,0.8,16,1.1,16,-13
O=C(CSc1nc2ccccc2[nH]1)Nc1cc(C(F)(F)F)ccc1N1CCOCC1,24,0,99*,0,21,99*
O=C(COC(=O)c1ccc(NS(=O)(=O)c2ccc3c(c2)OCCO3)cc1)NCC1CCCO1 (stereo not given),1,0.2,83*,0.6,0,37
O=C(Nc1ccc(Cl)cc1)N(Cc1nnc2n1CCCCC2)c1ccccc1,-7,1.3,-26,1.2,3,-16
